Laboratory results: the supplement of paper PMC10127200
Counter-ions that a name gives are not always drawn.

What was measured:
Experiment in all cases: Euclidean distance of Cell Painting phenotypic profile (signed KS, 77 features) to DMSO centroid (dimensionless distance); 5 or 10 uM (library dependent); higher = stronger phenotypic change vs DMSO (phenoactivity)
Conditions in all cases: 48 h
786-O = test system: 786-O
Outline: (§1)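 Library compounds were applied at 10 or 5 uM, depending on the library, with 0.1% DMSO final, for 48 h to five cancer lines and a healthy fibroblast line. After staining, cells were imaged confocally at 20X across 9 fields per well, and Harmony extracted 77 features, each scored as a signed Kolmogorov-Smirnov statistic against vehicle wells on the same plate. Phenoactivity is the Euclidean distance between each profile and the median vehicle profile, with profiles first plate-position corrected, correlation-weighted and averaged over replicates at the top dose.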

A549 = test system: A549
Outline: as §1

FB = test system: FB
Outline: as §1

HEPG2 = test system: HEPG2
Outline: as §1

OVCAR4 = test system: OVCAR4
Outline: as §1

| SMILES | Euclidean distance (786-O) | Euclidean distance (A549) | Euclidean distance (FB) | Euclidean distance (HEPG2) | Euclidean distance (OVCAR4) |
| --- | --- | --- | --- | --- | --- |
| CNC(=O)c1ccc(Nc2ncc(C(F)(F)F)c(NCc3nccnc3N(C)S(C)(=O)=O)n2)cc1 | 1.58 | 1.6 | 2.06 | 0.842 | 1.85 |
| CC1(C)C[C@@H]1C(=O)N/C(=C\CCCCSC[C@H](N)C(=O)O)C(=O)O [Cilastatin] | 0.899 | 0.574 | 1.49 | 0.578 | 0.796 |
| Nc1nc(N)nc(-c2cc(Cl)ccc2Cl)n1 [Irsogladine] | 1.09 | 1.05 | 0.809 | 0.613 | 1.41 |
| CC(C)Oc1ccc(-c2nn([C@@H](C)c3oc4ccc(F)cc4c(=O)c3-c3cccc(F)c3)c3ncnc(N)c23)cc1F [umbralisib (TGR-1202)] | 1.11 | 1.14 | 1.9 | 1.81 | 0.974 |
| CC(C)(C)NC[C@H](O)COc1nsnc1N1CCOCC1 [Timolol Maleate] | 1.22 | 0.771 | 0.609 | 0.591 | 1.76 |
| CCCNC(=O)NS(=O)(=O)c1ccc(Cl)cc1 [Chlorpropamide] | 1.01 | 0.601 | 0.968 | 0.632 | 1.99 |
| CC(CN(C)C)CN1c2ccccc2CCc2ccccc21 (stereo not given) [Trimipramine Maleate] | 1.08 | 1.02 | 1.91 | 1.2 | 1.57 |
| CCOCCn1c(N2CCCN(C)CC2)nc2ccccc21 [Emedastine] | 0.676 | 0.686 | 0.988 | 0.905 | 0.553 |
| C=C1C(=O)O[C@@H]2/C=C(\C)CC/C=C(\C)CC[C@@H]12 [Costunolide] | 1.27 | 0.924 | 1.01 | 1.29 | 0.93 |
| CC1(C)S[C@@H]2[C@H](NC(=O)[C@H](NC(=O)N3CCNC3=O)c3ccccc3)C(=O)N2[C@H]1C(=O)O [Azlocillin sodium salt] | 0.826 | 0.805 | 1.08 | 0.67 | 1.47 |
| CN[C@@H]1CCc2[nH]c3ccc(C(N)=O)cc3c2C1 [Frovatriptan Succinate] | 1.33 | 0.718 | 0.896 | 0.505 | 1.29 |
| COC(=O)/C=C/C(=O)OC [Dimethyl Fumarate] | 1.01 | 1.07 | 0.598 | 1 | 1.15 |
| Cc1cc2c(s1)Nc1ccccc1N=C2N1CCN(C)CC1 [Olanzapine] | 1.03 | 1.01 | 1.48 | 0.621 | 1.61 |
| Cc1c(C)c2c(c(C)c1O)CCC(C)(COc1ccc(CC3SC(=O)NC3=O)cc1)O2 (stereo not given) [Troglitazone (CS-045)] | 1.4 | 1.51 | 0.893 | 0.876 | 1.2 |
| CC[C@H](C)[C@H](N)C1=N[C@H](C(=O)N[C@@H](CC(C)C)C(=O)N[C@H](CCC(=O)O)C(=O)N[C@H](C(=O)N[C@H]2CCCCNC(=O)[C@H](CC(N)=O)NC(=O)[C@@H](CC(=O)O)NC(=O)[C@H](Cc3cnc[nH]3)NC(=O)[C@@H](Cc3ccccc3)NC(=O)[C@H]([C@@H](C)CC)NC(=O)[C@@H](CCCN)NC2=O)[C@@H](C)CC)CS1 [Bacitracin] | 1.65 | 1.13 | 0.901 | 0.726 | 1.22 |
| CC1(C)[C@H](C(=O)O)N2C(=O)C[C@H]2S1(=O)=O [Sulbactam sodium] | 0.743 | 0.526 | 0.933 | 0.675 | 0.666 |
| COc1ccc2cc3[n+](cc2c1OC)CCc1cc2c(cc1-3)OCO2 [Berberine chloride] | 1.19 | 1.36 | 2.07 | 1.41 | 1.31 |
| C=CC(=O)N1CC/C(=C\c2ccc(F)c([N+](=O)[O-])c2)C(=O)/C(=C/c2ccc(F)c([N+](=O)[O-])c2)C1 | 6.18 | 5.03 | 5.74 | 5.06 | 6.21 |
| Cc1ccc(Sc2ccccc2N2CCNCC2)c(C)c1 [Vortioxetine] | 2.68 | 2.71 | 2.68 | 5.06 | 2.43 |
| CCCNC(C)C(=O)Nc1c(C)csc1C(=O)OC (stereo not given) [Articaine HCl] | 1.24 | 0.941 | 0.813 | 0.87 | 1.06 |
| CC1CCC(C(C)C)C(O)C1 (single isomer, unassigned; (-)) [(-)-Menthol] | 0.7 | 0.703 | 0.797 | 0.699 | 0.955 |
| C=C(NC(=O)C(=C)NC(=O)c1csc(C2=N[C@@H]3c4csc(n4)[C@H]4NC(=O)c5csc(n5)[C@H]([C@](C)(O)[C@@H](C)O)NC(=O)[C@H]5CSC(=N5)/C(=C/C)NC(=O)[C@H]([C@@H](C)O)NC(=O)c5csc(n5)[C@]3(CC2)NC(=O)[C@H](C)NC(=O)C(=C)NC(=O)[C@H](C)NC(=O)[C@H]([C@@H](C)CC)N[C@@H]2C=Cc3c([C@H](C)O)cc(nc3[C@H]2O)C(=O)O[C@@H]4C)n1)C(N)=O [Thiostrepton] | 4.46 | 2.6 | 4.95 | 4.36 | 2.62 |

| SMILES | Euclidean distance (786-O) | Euclidean distance (A549) | Euclidean distance (FB) | Euclidean distance (HEPG2) | Euclidean distance (OVCAR4) |
| --- | --- | --- | --- | --- | --- |
| C[C@@H]1CCC[C@H](C)N1NC(=O)c1ccc(Cl)c(S(N)(=O)=O)c1 [Clopamide] | 1.15 | 1.14 | 0.969 | 0.528 | 1.14 |
| Cc1cc(Nc2cc(N)ncn2)c(=O)n2c1C(=O)NC21CCCCC1 | 0.779 | 0.866 | 1.08 | 0.427 | 1.18 |
| CC(C)(Cc1ccc2ccccc2c1)NC[C@@H](O)COc1cccc(Cl)c1C#N | 1.35 | 1.64 | 1.06 | 1.77 | 1.45 |
| CC1=C(C(=O)O)N2C(=O)[C@@H](NC(=O)[C@H](N)c3ccccc3)[C@H]2SC1 [Cephalexin] | 1.16 | 1.01 | 1.05 | 0.939 | 1.1 |
| C=C1CC[C@@H]2[C@](C)(CO)[C@H](O)CC[C@@]2(C)[C@@H]1C/C=C1/C(=O)OC[C@H]1O [Andrographolide] | 2.41 | 1.6 | 1.96 | 1.62 | 1.67 |
| Cc1nnc(C(=O)NC(C)(C)c2nc(C(=O)NCc3ccc(F)cc3)c(O)c(=O)n2C)o1 [Raltegravir (MK-0518)] | 1.17 | 0.695 | 1.11 | 0.537 | 1.35 |
| CCN(CC)CCOc1ccc(C(=C(Cl)c2ccccc2)c2ccccc2)cc1 [Clomifene citrate] | 4.89 | 3.99 | 3.36 | 4.07 | 3.4 |
| CCOC(=O)[N-]c1c[n+](N2CCOCC2)no1 [Molsidomine] | 0.969 | 1.06 | 0.842 | 0.73 | 1.63 |
| CN1[C@@H]2CC[C@H]1C[C@@H](OC(=O)c1c[nH]c3ccccc13)C2 [Tropisetron HCl] | 0.839 | 1.16 | 1.16 | 0.825 | 0.93 |
| C=CCc1ccc(O)c(-c2cc(CC=C)ccc2O)c1 [Magnolol] | 1.13 | 0.915 | 0.817 | 0.94 | 1.17 |
| COc1cc(N)cn[n+]1-c1ccccc1 [Amezinium (methylsulfate)] | 1.39 | 0.864 | 0.801 | 0.523 | 1.16 |
| Cc1ccsc1C(=CCCN1CCC[C@@H](C(=O)O)C1)c1sccc1C [Tiagabine] | 0.676 | 0.377 | 0.779 | 0.574 | 1.14 |
| CCn1cc(C(=O)O)c(=O)c2cnc(N3CCNCC3)nc21 [Pipemidic acid] | 1.47 | 0.855 | 1.02 | 0.639 | 1.13 |
| Nc1[nH]cnc2ncnc1-2 [Adenine HCl] | 1.09 | 0.466 | 1.18 | 0.46 | 1.59 |
| CC/C=C\C/C=C\C/C=C\C/C=C\C/C=C\CCCC(=O)O [Eicosapentaenoic Acid] | 0.992 | 1.07 | 0.941 | 0.664 | 1.41 |
| COC(=O)C1=C(C#N)NC(C)=C(C(=O)OC(C)C)C1c1cccc([N+](=O)[O-])c1 (stereo not given) [Nilvadipine] | 1.2 | 0.818 | 1.19 | 0.907 | 1.34 |
| OCCOCCN1CCN(C2=Nc3ccccc3Sc3ccccc32)CC1 [Quetiapine] | 0.8 | 0.671 | 0.864 | 1.02 | 0.901 |
| O=C(/C=C/C=C/c1ccc2c(c1)OCO2)N1CCCCC1 [Piperine] | 1.7 | 0.714 | 1.06 | 0.563 | 1.49 |
| C[C@H](CSC(=O)c1ccccc1)C(=O)N1C[C@@H](Sc2ccccc2)C[C@H]1C(=O)O [Zofenopril calcium] | 0.845 | 0.393 | 0.787 | 0.559 | 0.93 |
| COc1c(O)cc2c(c1O)[C@@H]1O[C@H](CO)[C@@H](O)[C@H](O)[C@H]1OC2=O [Bergenin] | 1.22 | 0.742 | 0.906 | 0.765 | 2.16 |
| CNC(=O)c1cc(COc2nnc(Nc3ccc(Cl)cc3)c3ccoc23)ccn1 [Telatinib] | 1.21 | 0.814 | 2.01 | 1.41 | 1.74 |
